Source: PubChem
A selection: hits, their analogues and other compounds. The true share with any hit is near 7.4%.
SNCA expr inhib: inhibitors of alpha-synuclein (SNCA) gene expression; HEK-293 SNCA-luciferase knock-in, luminescence, 24 h; Potency, µM (highest dose often 57.2 µM), for inactives: at the top dose activity change, negative = inhibition, most hits filed as inhibitors; 0.17% of 140,000 active; AID 1671194;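 further: plate controls were DMSO cells for no effect and cell-free wells for full effect; nearly all actives have a fitted effect of over 45% in size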
hNpr1 antagonist: human Npr1 receptor antagonism; P16066; HEK293 hNpr1 GloSensor cGMP, ANP-stimulated luminescence; Potency, µM (doses to about 46.3 µM), for the others: at the highest dose activity change, negative = inhibition, usual class: inhibitors; 1.6% of 76,000 active; AID 1347048; calls by dose curve; further: nearly all actives have a fitted effect of over 60% in size
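Compound pre-incubated 30 min at room temperature on GloSensor-loaded HEK293 cells stably carrying hNpr1 and the pGS-40F cGMP biosensor. Stimulation uses hNppA at 0.1 nM final; luminescence is taken at baseline and 20 min post-agonist.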
HEK293 viab: reduces viability of HEK-293 SNCA reporter cells | HEK-293-SNCA-luc viability, GF-AFC fluorescence, 24 h | Potency, µM (doses to about 57.1 µM), for the others: at the highest dose activity change, negative = cytotoxicity, most hits filed as cytotoxic | 0.12% of 150,000 active;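 further: 0% = DMSO-treated cells and -100% = medium-only wells without cells; nearly all actives have a fitted effect of over 30% in size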
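HEK-293-SNCA-luc cells (1500/well) plated 24 h, then exposed 24 h to a dilution series; GF-AFC added 30 min at 37C, fluorescence 405/540 nm; normalised to medium-only and DMSO wells, Hill fit.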
NIH3T3 tox: NIH 3T3 cell cytotoxicity; NIH 3T3 viability, CellTiter-Glo ATP luminescence, 48-72 h; Potency, µM (top dose mostly 96.7 µM), for the others: top-dose activity change, negative = cytotoxicity, hits mostly inhibitors; 4.3% of 94,000 active; further: nearly all actives have a fitted effect of over 55% in size
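Luminescent ATP readout (CellTiter-Glo, 10 min RT) after 48 or 72 hr compound exposure of NIH 3T3 cells seeded at 400 cells/well in 1536-well format; quantitative HTS.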
HEK cytotox: HEK 293 cell cytotoxicity. HEK 293 viability, ATP luminescence (CellTiter-Glo), 48-72 h. Potency, µM (titrated, usually from 115 µM), for inactives: at the highest dose activity change, negative = cytotoxicity, actives largely listed as inhibitors. 6.6% of 94,000 active. AID 1345083; further: nearly all actives have a fitted effect of over 60% in size
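HEK 293 cells seeded at 250 cells/well were exposed to compound for 48 or 72 hr at 37 degree Celsius. Viability taken as ATP content by CellTiter-Glo luminescence.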
FLuc inh: inhibitors of firefly (Photinus pyralis) luciferase. Potency, µM (highest dose often 115 µM), most hits filed as inhibitors. P08659. 2.5% of 76,000 active. purified P. pyralis luciferase, luminescence, biochemical. AID 1347043; further: nearly all actives have a fitted effect of over 65% in size
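Cell-free enzyme assay, 10nM P. pyralis luciferase, luciferin and ATP each at 10uM. Inhibition profiled over a 6-point titration, read as luminescence.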
Numbers without * were called inactive; i = inactive; ? = inconclusive; . = no result shown; ! = not active in a repeat; [ ] = remark or other dose. Unless noted, the call rests on the fitted dose curve; in most records, active means well fitted curve in the direction sought with a large enough effect; inconclusive means small, poorly fitted or top-dose-only effect, or another doubt; inactive means no such curve, though single readings can be large; an effect the other way counts as inactive or inconclusive. Unless noted, on the % scale 0 is the no-effect control and ±100 the full control effect; potency means the concentration at half of the fitted maximal effect.

SMILES	SNCA expr inhib	hNpr1 antagonist	HEK293 viab	NIH3T3 tox	HEK cytotox	FLuc inh
Cc1cccc(OCC(=O)N2CCC(c3n[nH]c(=O)n3-c3ccccc3)CC2)c1	15.5%	-12.8%	-3.7%	7.08µM*	12.4%	i
O=C(Nc1ccc2c(N3CCCC3)ncnc2c1)c1ccccc1Cl	-14.6%	0.0%	-20.3%	25.1µM*	?	?
CC(=O)NC1CCCN(c2ccc3nnc(C)n3n2)C1 (stereo unspecified)	.	.	.	-3.9%[138 µM]	-3.6%[172 µM]	.
Cc1ccccc1-c1cc(C(=O)NCCc2cnc[nH]2)c2c(c1)N(C)CCO2	-7.4%[87.6 µM]	-2.7%[70.6 µM]	5.5%[87.6 µM]	100µM*	?	i
O=C(O)c1cccc(-c2cc(C(F)(F)F)ccc2Cl)c1	20.8%	.	3.9%	i	4.9%	.
Cc1ccc([S+](=O)([O-])N2CCC(C(=O)N3CCC(N4CCOC4=O)CC3)CC2)cc1	21.9%	.	6.1%	2.4%	i	.
CCC(C)NC(=O)CNC(=O)c1ccc(-c2cccc(C(F)(F)F)c2)cc1 (stereo unspecified)	-12.5%	.	-19.5%[12.5 µM]	-24.0%	35.5µM*	.
O=C(CCC(=O)n1ncc2c(Cl)cccc21)N1CCC(Cc2nc(C3CCOCC3)no2)CC1	-2.1%	12.6µM*	-11.1%	-15.1%	?	i
CC(=O)Nc1ccc(CN2CCC3(CC2)COc2ccccc2C(=O)N3)cc1	4.3%	-3.0%	6.9%	2.8%	?	i
CC(=O)NC1(C)CCCN(Cc2cccc(-c3ccccc3)c2)C1 (stereo unspecified)	12.0%[87.6 µM]	-2.3%[70.6 µM]	2.4%[87.6 µM]	?	?	i
O=C(Nc1ccc([C@@H](O)[C@H]2COCC(=O)N2Cc2ccccn2)cc1)C1CC1	-6.2%[87.6 µM]	-3.2%[70.6 µM]	0.7%[87.6 µM]	-5.0%[138 µM]	-2.1%[172 µM]	i
C[S+](=O)([O-])c1ccc(-c2nnc3ccc(C(=O)NCc4ccccc4)cn23)cc1	-7.8%	.	5.3%	-24.0%	-6.0%	.
Cc1nn2c(c1-c1ccccc1-c1ccccc1)N(C(=O)c1ccnn1C)CCC2	-11.3%[87.6 µM]	-1.4%[70.6 µM]	-0.3%[87.6 µM]	?	-21.2%[172 µM]	i
COc1ccc(-c2nc(-c3c(C)noc3C)cc3cc(CN(C)C)oc23)cn1	-10.8%[87.6 µM]	-0.8%[70.6 µM]	-3.4%[87.6 µM]	50.1µM*	?	i
CC(NC(=O)[C@H](Cc1ccccc1)NC(=O)OCc1ccccc1)C(=O)CF (stereo partly specified)	.	.	-41.9%	.	.	.
COc1ccc(-c2cc(C(=O)NCc3c(C)cc(C)[nH]c3=O)c3c(c2)N(C(C)C)CCO3)cc1OC	?	5.1%	-13.9%	25.1µM*	?	i
O=C(COc1ccccc1)NC1CCCc2c1[nH]c1c(Cl)cccc21 (stereo unspecified)	-16.3%	-2.1%	6.0%	?	44.7µM*	i
COCCc1noc(-c2nc(-c3ccccc3)no2)n1	27.6%	-5.2%	-3.7%	-9.8%	-24.2%	20µM*
Cc1ccc(CN2CC(Cn3c(C)cnc3-c3ccncc3)C2)o1	-16.1%	.	5.2%	-1.9%	i	.
O=C(c1cc(-c2cc(Cl)cc(Cl)c2)c2cccn2n1)N1CCN(Cc2ccccc2)CC1	6.9%	.	10.0%	?	?	.
O=C(NCc1cccnc1)c1ccc(-c2ccc(N3CCSCC3)nc2)cc1	26.2%	11.2µM*	-13.4%	4.47µM*	10µM*	?
N#Cc1ccc(OCc2nc3c(n2Cc2ccccc2)C(=O)N(CC2CC2)CCN3)cc1	?	?	-27.3%[87.6 µM]	-60.9%[138 µM]	?	?
COc1ccc(C(=O)N2CCC[C@@H]2C(=O)N2CCC(N3CCOC3=O)CC2)cc1	3.9%	.	-7.0%	-13.6%	0.6%	.
COc1cccc(-c2ccc(C(=O)N3CCC(C(=O)NCC(F)(F)F)CC3)cc2)c1	-1.9%	.	1.5%[12.5 µM]	?	?	.
O=C(CN1C(=O)NC(c2ccc(Cl)cc2)C2=C1COC2=O)Nc1ccc(Cl)cc1F (stereo unspecified)	-9.9%	-25.9%	-13.1%	35.5µM*	?	i
SMILES	SNCA expr inhib	hNpr1 antagonist	HEK293 viab	NIH3T3 tox	HEK cytotox	FLuc inh
COc1ccc(CC(=O)N2CCCN(c3cc(-c4ccc(Br)cc4)[nH]n3)CC2)cc1OC	?	?	-20.0%	?	?	i
N#Cc1cccc(CN2Cc3[nH]cnc3C[C@H]2c2nc(-c3ccccc3)no2)c1	110.5%[87.6 µM]	-10.9%[70.6 µM]	-15.1%[87.6 µM]	?	89.1µM*	63.1µM*
COc1ccc(NC(=O)Cn2ccn3nc4c(c3c2=O)CC(C)CC4)cc1Cl (stereo unspecified)	0.8%	4.7%	-9.9%	-5.4%	-0.3%	i
COc1cccc(-c2ccc(C(=O)N3CCC(N[S+](C)(=O)[O-])CC3)cc2)c1	10.4%	.	4.9%[12.5 µM]	-32.6%	?	.
O=[S+]([O-])(c1cccs1)N1CCN(Cc2ccccc2-c2ccccc2F)CC1	1.9%	.	2.2%[12.5 µM]	?	?	.
Cc1ccccc1N1CCN(C(=O)c2nnn3c2COC(c2ccc(Cl)cc2)C3)CC1 (stereo unspecified)	1.3%	4.1%	4.7%	0.0%	0.1%	i
CC(=O)NC1(C)CCCN(Cc2cccc(-c3cccc(F)c3)c2)C1 (stereo unspecified)	3.6%[87.6 µM]	-1.0%[70.6 µM]	-10.8%[87.6 µM]	?	?	i
O=C(NCCCN1CCOCC1)c1ccc(-c2ccc(N3CCCCCC3)nc2)cc1	51.7%	-11.7%	-16.8%	?	35.5µM*	?
CCOC(=O)[C@H]1C[C@]2(CCCCN(CCOC)C2=O)N(C(=O)Cc2cccs2)[C@H]1c1ccco1	.	.	.	?	79.4µM*	.
Fc1ccc(C2Cn3cnc(-c4nc(-c5ccc6c(c5)OCO6)no4)c3CO2)cc1 (stereo unspecified)	32.7%	-9.8%	-2.3%	25.1µM*	?	?
CN(Cc1nccn1C)C(=O)c1csc2nc(-c3ccc(C(F)(F)F)cc3)cn12	11.9%	-10.7%	-2.8%	?	39.8µM*	39.8µM*
CN(C)CCN(C)C(=O)c1ccc2c(c1)NC(C)(CCCCc1ccccc1)CO2 (stereo unspecified)	?	-0.1%[70.6 µM]	-9.0%[87.6 µM]	31.6µM*	100µM*	i
COc1ccc(CN2C[C@@H]3C[C@@H](C(N)=O)N(C(=O)CC4CCCC4)c4cccc(c43)C2=O)cc1	?	.	-19.7%[23.9 µM]	?	?	.
COc1ccc(-c2ccccc2C(=O)NC2CCc3ccccc32)nn1 (stereo unspecified)	.	.	.	0.2%	1.4%	.
CCC(NC(=O)c1ccc2nc(-c3ccc(F)cc3)cn2c1)c1ncc(C)[nH]1 (stereo unspecified)	53.0%	-6.5%	-1.6%	?	?	7.94µM*
COc1c(C(C)C)c(O)c(O)c2c1C(OC)[C@H]1OC(=O)[C@@]23CCCC(C)(C)[C@H]13 (stereo partly specified)	.	.	16.7%	.	.	.
CC(=O)NC1(C)CCN(Cc2cccc(-c3ccc(N4CCOCC4)cc3)c2)C1 (stereo unspecified)	-6.4%[87.6 µM]	3.98µM*	3.8%[87.6 µM]	-23.7%[138 µM]	?	5.62µM*
